From PubChem BioAssay (NCATS)
Results filed as inconclusive are left out. The source made the active and inactive calls. Calls come from the whole dose curve; as a rule, active = well fitted curve in the direction sought with a large enough effect; inconclusive = small, poorly fitted or top-dose-only effect, or another doubt; inactive = no such curve, though single readings can be large; an effect the other way counts as inactive or inconclusive.

Columns and labels:
[1] = test system: MCC-26; test: qHTS assay to identify novel small-molecules to repurpose for Merkel cell carcinoma treatment (AID 1296009); conditions: MCC and control cell lines, CellTiter-Glo viability, 72 h; series mostly up to 46 µM; note: nearly all actives have a fitted effect of over 60% in size
Method in brief: (§1)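 Luminescence from CellTiter-Glo, read 10 min after addition at room temperature, reported viability following a 72 hr, 37 degree celsius treatment with NPC or MIPE compounds in titration; values normalized to plate controls.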

[2] = test system: MKL-1; test: as above; conditions: MCC and control cell lines, CellTiter-Glo viability, 72 h; series mostly up to 46 µM
Method in brief: as §1

[3] = test system: C33A; test: Primary qHTS to identify gynecologic anti-cancer compounds using libraries of approved drugs and bioactive compounds (AID 1345084); conditions: Gynecologic cancer cell panel viability, ATPlite luminescence, 48 h; series mostly up to 57.5 µM; note: nearly all actives have a fitted effect of over 55% in size
Method in brief: (§2)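 Cells, 1,000 per well, were allowed to settle for 16 h at 37 C before compound addition. Five concentrations were tested for 48 h, and viability was read by ATPlite luminescence after 15 min at room temperature.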

[4] = test system: CAOV3; test: as above; conditions: Gynecologic cancer cell panel viability, ATPlite luminescence, 48 h; series mostly up to 57.5 µM
Method in brief: as §2

[5] = test system: CASKI; test: as above; conditions: Gynecologic cancer cell panel viability, ATPlite luminescence, 48 h; series mostly up to 57.5 µM
Method in brief: as §2

[6] = test system: Es-2; test: as above; conditions: Gynecologic cancer cell panel viability, ATPlite luminescence, 48 h; series mostly up to 57.5 µM
Method in brief: as §2

[7] = test system: HeLa; test: as above; conditions: Gynecologic cancer cell panel viability, ATPlite luminescence, 48 h; series mostly up to 57.5 µM
Method in brief: as §2

[8] = test system: JEG-3; test: as above; conditions: Gynecologic cancer cell panel viability, ATPlite luminescence, 48 h; series mostly up to 57.5 µM
Method in brief: as §2

[9] = test system: PA-1; test: as above; conditions: Gynecologic cancer cell panel viability, ATPlite luminescence, 48 h; series mostly up to 57.5 µM
Method in brief: as §2

[10] = test system: Tov-21-G; test: as above; conditions: Gynecologic cancer cell panel viability, ATPlite luminescence, 48 h; series mostly up to 57.5 µM
Method in brief: as §2

[11] = test system: Tov112D; test: as above; conditions: Gynecologic cancer cell panel viability, ATPlite luminescence, 48 h; series mostly up to 57.5 µM
Method in brief: as §2

[12] = test system: astro; test: Drug repurposing screens with cells derived from glioblastoma tumor samples (AID 1345199); conditions: viability, ATP luminescence, 48 h; series mostly up to 45.9 µM; note: nearly all actives have a fitted effect of over 40% in size
Method in brief: (§3)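 Primary testing used CD133+ neurospheres from four GBM patients, seven concentrations, 48 h exposure and ATP-based viability; confirmation added three slower-growing patient lines.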

[13] = test system: MKL-2; test: qHTS assay to identify novel small-molecules to repurpose for Merkel cell carcinoma treatment (AID 1296009); conditions: MCC and control cell lines, CellTiter-Glo viability, 72 h; series mostly up to 46 µM; note: nearly all actives have a fitted effect of over 60% in size
Method in brief: as §1

[14] = test system: UISO; test: as above; conditions: MCC and control cell lines, CellTiter-Glo viability, 72 h; series mostly up to 46 µM
Method in brief: as §1

[15] = test system: WaGa; test: as above; conditions: MCC and control cell lines, CellTiter-Glo viability, 72 h; series mostly up to 46 µM
Method in brief: as §1

[16] = test system: Hek293T; test: Primary qHTS to identify gynecologic anti-cancer compounds using libraries of approved drugs and bioactive compounds (AID 1345084); conditions: Gynecologic cancer cell panel viability, ATPlite luminescence, 48 h, control line for the selectivity index; series mostly up to 57.5 µM; note: nearly all actives have a fitted effect of over 55% in size
Method in brief: as §2

[17] = test system: OV90; test: as above; conditions: Gynecologic cancer cell panel viability, ATPlite luminescence, 48 h; series mostly up to 57.5 µM
Method in brief: as §2

[18] = test system: SKOV3; test: as above; conditions: Gynecologic cancer cell panel viability, ATPlite luminescence, 48 h; series mostly up to 57.5 µM
Method in brief: as §2

[19] = Drug repurposing screens with cells derived from glioblastoma tumor samples (AID 1345199); conditions: GBM patient neurospheres viability, ATP luminescence, 48 h; note: nearly all actives have a fitted effect of over 40% in size
Method in brief: as §3

[20] = test system: NIH3T3; test: qHTS assay to identify novel small-molecules to repurpose for Merkel cell carcinoma treatment (AID 1296009); conditions: MCC and control cell lines, CellTiter-Glo viability, 72 h; at 44.8 µM (top of the series) unless noted; note: nearly all actives have a fitted effect of over 60% in size
Method in brief: as §1

[21] = at 45.9 µM (top of the series), tumour line B
[22] = at 45.9 µM (top of the series), tumour line D
[23] = at 46.1 µM (top of the series), tumour line C
[24] = at 46 µM (top of the series), tumour line A
% is set by controls: 0 for no effect and ±100 for the full control effect; potency is the fitted concentration of half-maximal effect.

CCNC(=O)N1CCN(CCCC(c2ccc(F)cc2)c2ccc(F)cc2)CC1
inactive: Potency [1] | Potency [2] | Potency [3] | Potency [4] | Potency [5] | Potency [6] | Potency [7] | Potency [8] | Potency [9] | Potency [10] | Potency [11] | Potency [12]

CN1CCN(CC(=O)N2c3ccccc3C(=O)Nc3cccnc32)CC1
inactive: activity change, negative = cytotoxicity [1] 1.14% [at 4.84 µM] | activity change, negative = cytotoxicity [13] 15.9% [at 4.84 µM] | activity change, negative = cytotoxicity [14] 0.833% [at 4.84 µM] | activity change, negative = cytotoxicity [15] 4.82% [at 4.84 µM] | activity change, negative = cytotoxicity [3] -17.4% [at 6.55 µM] | activity change, negative = cytotoxicity [4] 6.09% [at 6.55 µM] | activity change, negative = cytotoxicity [5] 7.9% [at 6.55 µM] | activity change, negative = cytotoxicity [6] 2.19% [at 6.55 µM] | activity change, negative = cytotoxicity [7] 1.94% [at 6.55 µM] | activity change, negative = cytotoxicity [16] 3.74% [at 6.55 µM] | activity change, negative = cytotoxicity [8] -2.67% [at 6.55 µM] | activity change, negative = cytotoxicity [17] 8.92% [at 6.55 µM] | activity change, negative = cytotoxicity [9] 18.1% [at 6.55 µM] | activity change, negative = cytotoxicity [18] 8.94% [at 6.55 µM] | activity change, negative = cytotoxicity [10] 7.44% [at 6.55 µM] | activity change, negative = cytotoxicity [11] -0.53% [at 6.55 µM] | activity, negative = cell killing [19, 21] -1.68% | activity, negative = cell killing [19, 22] -4.29% | activity, negative = cell killing [19, 23] 9.11% | Potency [12]

COC(=O)C1=C(C)NC(C)=C(C(=O)OC(C)(C)CN(C)CCC(c2ccccc2)c2ccccc2)C1c1cccc([N+](=O)[O-])c1 (stereo unspecified)
active: Potency [2] 23.7 µM | Potency ([19]; tumour line A) 2 µM | Potency ([19]; tumour line C) 5.8 µM | Potency ([19]; tumour line D) 5.01 µM
inactive: Potency [1] | Potency [3] | Potency [4] | Potency [5] | Potency [6] | Potency [16] | Potency [8] | Potency [17] | Potency [9] | Potency [10] | Potency [11]

CN(C)CCCN1c2ccccc2Sc2ccc(C(F)(F)F)cc21
inactive: Potency [1] | Potency [7] | Potency [8]
active: Potency [13] 13.3 µM | Potency [15] 26.6 µM

O=C1CC2(CCCC2)CC(=O)N1CCCCN1CCN(c2ncccn2)CC1
inactive: Potency [1] | Potency [13] | Potency [14] | Potency [15] | Potency [3] | Potency [5] | Potency [6] | Potency [7] | Potency [16] | Potency [8] | Potency [17] | Potency [9] | Potency [18] | Potency [10] | Potency [11] | activity, negative = cell killing [19, 21] -25.4% | activity, negative = cell killing [19, 23] -16.7% | Potency [12]
active: Potency ([19]; tumour line A) 5.01 µM

Nc1nc(N)c2nc(-c3ccccc3)c(N)nc2n1
inactive: Potency [1] | Potency [8] | Potency [18] | activity, negative = cell killing [19, 23] 0.453%
active: Potency [15] 26.6 µM | Potency [3] 10 µM | Potency [6] 15.8 µM | Potency [10] 20 µM | Potency ([19]; tumour line A) 12.6 µM | Potency ([19]; tumour line B) 28.2 µM

Fc1ccc(C(c2ccc(F)cc2)N2CCN(C/C=C/c3ccccc3)CC2)cc1
inactive: Potency [1] | Potency [14] | Potency [6] | Potency [7] | Potency [16] | Potency [8] | Potency [9] | Potency [18] | Potency [10] | Potency [11]

CC(C)[N+](C)(CCOC(=O)C1c2ccccc2Oc2ccccc21)C(C)C
inactive: Potency [1] | outcome [20] | Potency [14] | Potency [3] | Potency [4] | Potency [5] | Potency [6] | Potency [7] | Potency [16] | Potency [8] | Potency [17] | Potency [9] | Potency [18] | Potency [10] | Potency [11] | activity, negative = cell killing [19, 21] -4.27% | activity, negative = cell killing [19, 22] -14.8% | activity, negative = cell killing [19, 24] -16.6% | activity, negative = cell killing [19, 23] -11.5% | Potency [12]

COC(=O)C1=C(C)NC(C)=C(C(=O)OCCN(C)Cc2ccccc2)C1c1cccc([N+](=O)[O-])c1 (stereo unspecified)
active: Potency [14] 23.7 µM | Potency ([19]; tumour line A) 8.91 µM | Potency ([19]; tumour line D) 14.1 µM
inactive: Potency [3] | Potency [5] | Potency [6] | Potency [8] | Potency [10] | activity, negative = cell killing [19, 23] 14.5%

CC[N+](C)(C)c1cccc(O)c1
inactive: Potency [3] | Potency [4] | Potency [5] | Potency [6] | Potency [16] | Potency [8] | Potency [17] | Potency [9] | Potency [18] | Potency [10] | Potency [11] | activity, negative = cell killing ([19]; at 20 µM (top of the series), tumour line C) -0.675% | activity, negative = cell killing ([19]; at 21.2 µM (top of the series), tumour line B) -16.9% | activity, negative = cell killing ([19]; at 21.2 µM (top of the series), tumour line D) -14.7% | activity, negative = cell killing ([19]; at 21.3 µM (top of the series), tumour line A) -22.7%

CCCOc1ccccc1-c1nc2n[nH]nc2c(=O)[nH]1
inactive: Potency [1] | Potency [13] | Potency [14] | Potency [15] | Potency [3] | Potency [4] | Potency [5] | Potency [6] | Potency [16] | Potency [8] | Potency [17] | Potency [9] | Potency [18] | Potency [10] | Potency [11] | activity, negative = cell killing [19, 21] -4.45% | activity, negative = cell killing [19, 22] -8.24% | activity, negative = cell killing [19, 24] -28% | activity, negative = cell killing [19, 23] -19% | Potency [12]

CCOC(=O)C1=C(C)NC(C)=C(C(=O)OC)C1c1cccc(Cl)c1Cl (stereo unspecified)
active: Potency ([19]; tumour line A) 12.6 µM
inactive: Potency [1] | Potency [13] | Potency [14] | Potency [3] | Potency [4] | Potency [5] | Potency [6] | Potency [16] | Potency [8] | Potency [17] | Potency [9] | Potency [18] | Potency [10] | Potency [11] | activity, negative = cell killing [19, 21] -16.5%

COCCCC/C(=N\OCCN)c1ccc(C(F)(F)F)cc1
inactive: Potency [16] | Potency [8] | Potency [9] | Potency [10] | Potency [11]
